# According to the supplement of paper PMC8728848:
# Only a selection was taken, and the strongest signals are over-represented in it overall.
# B1: Blon2468mut (Bifidobacterium longum) (protein)
# chain: MTFIKQMMPRYVASMTAGIVAAAMAATCAFAPVANADAVSPTQETIQSTGRHFMVYYRAWRDVTMKGVNTDLPDDNWISMYDIPYGVDVVNIFSYVPSGQEEQAQPFYDKLKSDYAPYLHSRGIKLVRGIDYTGVAVNGFRTFMKEQNKTESEATEADYDAYAKQVIDKYMISVGLDGLDIDMQAHPNDADVKISDNVIRALSKHIGPKSAKPDTTMFLYDTNGSYLNPFKNVAECFDYVAYQQYGSSSDRTARAAADYQPYIGNEFVPGLTFPEEGDMNNRWYDATEPYEESHFYQVASYVREHNLGGMFVYALDRDGRNYDEDLRRIVPSNLLWTKTAIAESEGMALDTAKTAANHYLDRMSLRQVIDDNAASADKARDMVGKAANLYETNKAVLGGDYGEGFSNTYDPTLEAGLLGIDISVLQQQIDKSSEIIGADTAESDAKTALRMARDAAIDGLTGKIYTADQVSAWSQALKAALDATVPVPTPDSTDQNGNRDKVTNHKVQGQPKQLSATGISTDIIVAVGVTLAIAGVALSLSRKLS
# How the values were obtained:
# Assay in all cases: glycan array binding signal (z-score within array); higher = stronger binding
# Settings in all cases: glycan notation: IUPAC condensed, linker removed
# [1] = biological target: Glc(b1-6)Glc
# Outline: (§1)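 The Consortium for Functional Glycomics database supplied 3228 glycan arrays, of which those lacking an available protein sequence were dropped. The binding signal, a within-array Z-score, was averaged across arrays of the same protein sequence and across linkers. Negative scores can be read as non-binding.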
# [2] = biological target: GlcNAc(b1-2)Man(a1-3)[GlcNAc(b1-2)Man(a1-6)]Man(b1-4)GlcNAc(b1-4)GlcNAc
# Outline: as §1
# [3] = biological target: GlcNAc(b1-2)[GlcNAc(b1-4)]Man(a1-3)[GlcNAc(b1-4)][GlcNAc(b1-2)[GlcNAc(b1-6)]Man(a1-6)]Man(b1-4)GlcNAc(b1-4)GlcNAc
# Outline: as §1
# [4] = biological target: GlcNAc(b1-3)Gal(b1-4)GlcNAc(b1-3)Gal(b1-4)GlcNAc(b1-3)GalNAc
# Outline: as §1
# [5] = biological target: GlcNAc(b1-6)GalNAc
# Outline: as §1
# [6] = biological target: Man(a1-2)Man(a1-2)Man(a1-6)[Man(a1-3)]Man
# Outline: as §1
# [7] = biological target: Man(a1-2)Man(a1-3)[Man(a1-6)]Man(a1-6)[Man(a1-2)Man(a1-3)]Man(b1-4)GlcNAc(b1-4)GlcNAc
# Outline: as §1
# [8] = biological target: Man(a1-3)[Man(a1-6)]Man
# Outline: as §1
# [9] = biological target: Man(a1-3)[Man(a1-6)]Man(a1-6)[Man(a1-3)]Man
# Outline: as §1
# [10] = biological target: Man(a1-3)[Man(a1-6)]Man(b1-4)GlcNAc(b1-4)GlcNAc
# Outline: as §1
# [11] = biological target: Man(a1-3)[Man(a1-6)]Man(b1-4)GlcNAc(b1-4)[Fuc(a1-6)]GlcNAc
# Outline: as §1
# [12] = biological target: Man(b1-4)GlcNAc
# Outline: as §1
# [13] = biological target: MurNAc(b1-4)GlcNAc
# Outline: as §1
# [14] = biological target: Neu5Ac(a2-3)Gal(b1-3)GalNAc6S
# Outline: as §1
# [15] = biological target: Neu5Ac(a2-3)Gal(b1-3)[Fuc(a1-4)]GlcNAc(b1-3)Gal(b1-4)[Fuc(a1-3)]GlcNAc
# Outline: as §1
# [16] = biological target: Neu5Ac(a2-3)Gal(b1-4)GlcNAc(b1-2)Man(a1-3)[GlcNAc(b1-4)][Neu5Ac(a2-3)Gal(b1-4)GlcNAc(b1-2)Man(a1-6)]Man(b1-4)GlcNAc(b1-4)GlcNAc
# Outline: as §1
# [17] = biological target: Neu5Ac(a2-3)Gal(b1-4)GlcNAc(b1-3)Gal
# Outline: as §1
# [18] = biological target: Neu5Ac(a2-3)Gal(b1-4)GlcNAc(b1-3)Gal(b1-4)GlcNAc(b1-3)Gal(b1-4)GlcNAc
# Outline: as §1
# [19] = biological target: Neu5Ac(a2-3)Gal(b1-4)GlcNAc(b1-3)Gal(b1-4)GlcNAc(b1-3)Gal(b1-4)GlcNAc(b1-2)Man(a1-3)[Neu5Ac(a2-3)Gal(b1-4)GlcNAc(b1-3)Gal(b1-4)GlcNAc(b1-3)Gal(b1-4)GlcNAc(b1-2)Man(a1-6)]GalNAc
# Outline: as §1
# [20] = biological target: Neu5Ac(a2-3)Gal(b1-4)GlcNAc(b1-3)Gal(b1-4)[Fuc(a1-3)]GlcNAc
# Outline: as §1
# [21] = biological target: Neu5Ac(a2-6)Gal(b1-4)GlcNAc(b1-2)Man(a1-3)[Neu5Ac(a2-3)Gal(b1-4)GlcNAc(b1-2)Man(a1-6)]Man(b1-4)GlcNAc(b1-4)GlcNAc
# Outline: as §1
# [22] = biological target: Neu5Ac(a2-6)Gal(b1-4)GlcNAc(b1-2)Man(a1-3)[Neu5Ac(a2-6)Gal(b1-4)GlcNAc(b1-2)Man(a1-6)]Man(b1-4)GlcNAc(b1-4)[Fuc(a1-6)]GlcNAc
# Outline: as §1
# [23] = biological target: Neu5Ac(a2-6)Gal(b1-4)GlcNAc(b1-2)Man(a1-6)Man(b1-4)GlcNAc(b1-4)GlcNAc
# Outline: as §1
# [24] = biological target: Neu5Ac(a2-6)Gal(b1-4)GlcNAc(b1-3)Gal(b1-4)[Fuc(a1-3)]GlcNAc(b1-3)Gal(b1-4)[Fuc(a1-3)]GlcNAc
# Outline: as §1
# [25] = biological target: Neu5Ac(a2-8)Neu5Ac
# Outline: as §1
# [26] = biological target: Neu5Ac(a2-8)Neu5Ac(a2-3)Gal(b1-4)GlcNAc
# Outline: as §1
binder,measurement,setting,value
B1,glycan array binding signal (z-score),[1],-0.029
same,glycan array binding signal (z-score),[2],-0.069
same,glycan array binding signal (z-score),[3],-0.091
same,glycan array binding signal (z-score),[4],-0.065
same,glycan array binding signal (z-score),[5],-0.094
same,glycan array binding signal (z-score),[6],-0.034
same,glycan array binding signal (z-score),[7],-0.083
same,glycan array binding signal (z-score),[8],-0.056
same,glycan array binding signal (z-score),[9],0.323
same,glycan array binding signal (z-score),[10],6.11
same,glycan array binding signal (z-score),[11],22.6
same,glycan array binding signal (z-score),[12],-0.072
same,glycan array binding signal (z-score),[13],-0.087
same,glycan array binding signal (z-score),[14],-0.077
same,glycan array binding signal (z-score),[15],0.065
same,glycan array binding signal (z-score),[16],-0.063
same,glycan array binding signal (z-score),[17],-0.065
same,glycan array binding signal (z-score),[18],-0.05
same,glycan array binding signal (z-score),[19],-0.005
same,glycan array binding signal (z-score),[20],-0.04
same,glycan array binding signal (z-score),[21],0.012
same,glycan array binding signal (z-score),[22],-0.077
same,glycan array binding signal (z-score),[23],-0.076
same,glycan array binding signal (z-score),[24],-0.078
same,glycan array binding signal (z-score),[25],-0.066
same,glycan array binding signal (z-score),[26],-0.079
